For 24 compounds, Potency results are on record in PubChem BioAssay (NCATS).

Each structure is given as a SMILES string. Results filed as inconclusive are left out. Entries that show only a call come without a potency. Calls of active or inactive are those of the source. Calls come from the whole dose curve; as a rule, active = well fitted inhibition curve with a large enough effect; inconclusive = small, poorly fitted or top-dose-only effect; inactive = flat fitted curve, though single readings scatter.
Potency is the fitted concentration of half-maximal effect.

Chain of Voltage-gated inwardly rectifying potassium channel KCNH2 (Homo sapiens) (Q12809 whole entry, looked up): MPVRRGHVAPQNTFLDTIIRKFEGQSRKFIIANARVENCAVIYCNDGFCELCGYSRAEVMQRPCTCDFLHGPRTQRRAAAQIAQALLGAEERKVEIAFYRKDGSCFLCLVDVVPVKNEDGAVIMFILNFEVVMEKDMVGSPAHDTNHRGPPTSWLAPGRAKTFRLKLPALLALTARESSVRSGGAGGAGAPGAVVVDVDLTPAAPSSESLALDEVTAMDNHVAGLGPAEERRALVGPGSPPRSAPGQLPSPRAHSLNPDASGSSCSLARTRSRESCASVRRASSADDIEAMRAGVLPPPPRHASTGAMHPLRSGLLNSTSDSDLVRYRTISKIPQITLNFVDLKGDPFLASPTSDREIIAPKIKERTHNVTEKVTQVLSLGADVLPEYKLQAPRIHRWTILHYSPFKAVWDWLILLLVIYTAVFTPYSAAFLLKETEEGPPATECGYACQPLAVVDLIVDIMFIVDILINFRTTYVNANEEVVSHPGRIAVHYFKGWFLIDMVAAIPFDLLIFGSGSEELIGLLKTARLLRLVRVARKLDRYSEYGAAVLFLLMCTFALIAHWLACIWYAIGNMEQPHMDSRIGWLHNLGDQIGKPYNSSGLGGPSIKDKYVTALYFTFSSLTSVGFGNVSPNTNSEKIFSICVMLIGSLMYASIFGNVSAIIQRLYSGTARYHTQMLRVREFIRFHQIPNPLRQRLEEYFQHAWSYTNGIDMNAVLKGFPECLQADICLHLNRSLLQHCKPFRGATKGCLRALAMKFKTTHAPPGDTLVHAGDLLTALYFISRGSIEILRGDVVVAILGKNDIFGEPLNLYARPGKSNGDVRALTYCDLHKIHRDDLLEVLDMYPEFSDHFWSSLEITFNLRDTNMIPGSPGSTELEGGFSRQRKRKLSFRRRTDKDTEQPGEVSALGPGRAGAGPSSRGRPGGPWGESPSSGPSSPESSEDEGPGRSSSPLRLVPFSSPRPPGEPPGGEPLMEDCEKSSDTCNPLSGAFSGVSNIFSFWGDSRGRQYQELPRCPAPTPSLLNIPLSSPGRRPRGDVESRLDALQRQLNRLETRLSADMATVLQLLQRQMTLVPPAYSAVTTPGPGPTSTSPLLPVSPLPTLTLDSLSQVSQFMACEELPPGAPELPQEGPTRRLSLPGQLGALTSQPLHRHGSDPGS

The experiment addresses Voltage-gated inwardly rectifying potassium channel KCNH2 (Homo sapiens) (UniProt Q12809). Put plainly: qHTS Assay for Small Molecule Inhibitors of the Human hERG Channel Activity (AID 588834).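 Note: lower thallium flux fluorescence means stronger hERG block; nearly all actives have a fitted effect of over 50% in size.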 The following applies: U2OS BacMam hERG, FluxOR thallium flux fluorescence; series mostly up to 46.1 µM. The essentials: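 In hERG-transduced U2OS cells, dye-loaded for 1 hr at room temperature in dark, test compounds incubated 10 min at 37 °C before thallium stimulation. AC50 values derived by Hill modelling of concentration-response.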
In general terms: Quantitative high-throughput screening tests each substance at several concentrations.
Consider `COc1ccc(C[C@H](N)C(=O)N[C@H]2[C@@H](O)[C@H](n3cnc4c(N(C)C)ncnc43)O[C@@H]2CO)cc1`, for which the Potency entry was “inactive”. In the case of `CCCC(=O)O[C@]1(C(=O)COC(C)=O)CC[C@H]2[C@@H]3C[C@H](F)C4=CC(=O)C=C[C@]4(C)[C@@]3(F)[C@@H](O)C[C@@]21C`, the Potency result is “inactive”. In the case of `CO[C@@H]1[C@@H](O[C@@H]2O[C@H](C)[C@@H](O[C@H]3C[C@@](C)(O)[C@@H](O)[C@H](C)O3)[C@H](N(C)C)[C@H]2O)[C@@H](CC=O)C[C@@H](C)[C@@H](O[C@@H]2CC[C@H](N(C)C)[C@@H](C)O2)/C=C/C=C/C[C@@H](C)OC(=O)C[C@H]1O`, the Potency entry is “inactive”. For the compound `CCC1OC(=O)C[C@@H](O)[C@H](C)[C@@H](O[C@@H]2O[C@H](C)C[C@H](N(C)C)[C@H]2O)[C@@H](CC=O)C[C@@H](C)C(=O)/C=C/[C@]2(C)OC2C1C` (some centres undefined), the Potency entry was “inactive”.

Turning to `CC[N+](CC)(CC)CCC(O)(c1ccccc1)C1CCCCC1` (centres undefined), the Potency result is “inactive”. To `C[C@H](CCC(=O)O)[C@H]1CC[C@H]2[C@@H]3[C@H](O)C[C@@H]4C[C@H](O)CC[C@]4(C)[C@H]3CC[C@]12C` belongs “inactive”; to `CC[C@H]1OC(=O)[C@H](C)[C@@H](O[C@H]2C[C@@](C)(OC)[C@@H](O)[C@H](C)O2)[C@H](C)[C@@H](O[C@@H]2O[C@H](C)C[C@H](N(C)C)[C@H]2O)[C@](C)(O)C[C@@H](C)/C(=N\OCOCCOC)[C@H](C)[C@@H](O)[C@]1(C)O`, “inactive”. Consider `C=C[C@]1(C)C[C@@H](OC(=O)CSC(C)(C)CNC(=O)[C@H](N)C(C)C)[C@]2(C)[C@H](C)CC[C@]3(CCC(=O)[C@H]32)[C@@H](C)[C@@H]1O`, for which the Potency was 7.08 µM (active). As for `CCCCCC(CC)COC(=O)CC(C(=O)OCC(CC)CCCC)S(=O)(=O)O` (centres undefined), the entry is “inactive”; as for `CCCCCCC(O)C/C=C/CCCCCCCC(=O)O` (centres undefined), “inactive”. Take `CNc1cc(OC)c(C(=O)N[C@H]2CCN(Cc3ccccc3)[C@H]2C)cc1Cl`: the Potency was 12.6 µM (active).

For `CC(=O)OCC(=O)[C@@]12OC3(CCCC3)O[C@@H]1C[C@H]1[C@@H]3CCC4=CC(=O)C=C[C@]4(C)[C@@]3(F)[C@@H](O)C[C@@]12C`, the Potency result was “inactive”.

`CC(=O)OCC(=O)[C@@]1(O)CC[C@H]2[C@@H]3C[C@H](C)C4=CC(=O)C=C[C@]4(C)[C@H]3[C@@H](O)C[C@@]21C`: the Potency entry is “inactive”. To `O=C(O)C[C@H](O)C[C@H](O)/C=C/c1c(C2CC2)nc2ccccc2c1-c1ccc(F)cc1` belongs “inactive”.

`O=S(=O)(O)c1ccc2c(N=Nc3ccc(S(=O)(=O)O)c4ccccc34)c(O)c(S(=O)(=O)O)cc2c1`: the Potency entry is “inactive”. As for `CC(C)(C)C1(O)CCN2CC3c4ccccc4CCc4cccc(c43)C2C1` (centres undefined), the figure is 2.82 µM (active).

On to `NCc1ccccc1CC(=O)N[C@@H]1C(=O)N2C(C(=O)O)=C(CSc3nnnn3CC(=O)O)CS[C@H]12`, for which the Potency entry was “inactive”.

In the case of `COc1cc([C@@H]2c3cc4c(cc3[C@@H](O[C@@H]3O[C@@H]5CO[C@@H](C)O[C@H]5[C@H](O)[C@H]3O)[C@H]3COC(=O)[C@H]23)OCO4)cc(OC)c1O`, the Potency entry is “inactive”. As for `CO/N=C(\C(=O)N[C@@H]1C(=O)N2C(C(=O)O)=C(CSc3cnns3)CS[C@H]12)c1csc(N)n1`, the entry is “inactive”; as for `CCCCC(=O)N(Cc1ccc(-c2ccccc2-c2nn[nH]n2)cc1)[C@@H](C(=O)O)C(C)C`, “inactive”; as for `CC(C)NCC1CCc2cc(CO)c([N+](=O)[O-])cc2N1` (centres undefined), “inactive”. As for `CO[C@H]1C[C@H](O[C@H]2[C@H](C)[C@@H](O[C@@H]3O[C@H](C)C[C@H](N(C)C)[C@H]3OC(C)=O)[C@@H](C)C[C@]3(CO3)C(=O)[C@H](C)[C@@H](OC(C)=O)[C@@H](C)[C@@H](C)OC(=O)[C@@H]2C)O[C@@H](C)[C@@H]1OC(C)=O`, the entry is “inactive”; as for `CC[C@@H](C(=O)O)[C@@H]1O[C@@H]([C@@H](C)[C@H](O)[C@H](C)C(=O)[C@H](CC)[C@H]2O[C@]3(C=C[C@@H](O)[C@]4(CC[C@@](C)([C@H]5CC[C@](O)(CC)[C@H](C)O5)O4)O3)[C@H](C)C[C@@H]2C)[C@@H](C)C[C@@H]1C`, “inactive”. `CCC(=O)O[C@@H]1CC(=O)O[C@H](C)C/C=C/C=C/[C@H](O)[C@H](C)C[C@H](CC=O)[C@H](O[C@@H]2O[C@H](C)[C@@H](O[C@H]3C[C@@](C)(O)[C@@H](OC(=O)CC)[C@H](C)O3)[C@H](N(C)C)[C@H]2O)[C@H]1OC`: the Potency entry is “inactive”.
